Assay results: PubChem BioAssay AID1159580 (chemical genetic matrix, 2015)
Among all 5,500 compounds or so, about 2,000 (36%) were called active. Another 18% or so got no clear call; they are omitted. Rule as the data show it: active = normalized growth mostly below about 0.91 (no sharp cut-off); inconclusive = no clear call, values can overlap the other calls; inactive = mostly above about 0.92. Some of the results follow.

Assay: chemical genetic growth profiling, strain panel (AID 1159580);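 also: tested at 20 µM; growth read once vehicle control cultures reached saturation at 30 °C; 1 = growth at the plate median or of vehicle wells; lower values mean less growth of the strain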
Conditions: S. cerevisiae deletion strains, growth OD

Measured: normalized growth

CNC(=O)O/N=C\C(C)(C)SC
inactive: locus YAL013W, strain DEP1, active compounds read low 1.01 | locus YAL021C, strain ccr4, active compounds read low 0.997 | locus YAL026C, strain drs2, active compounds read low 1 | locus YAL030W, strain snc1, active compounds read low 1 | locus YBL061C, strain skt5, active compounds read low 1.01 | locus YBR009C, strain hhf1, active compounds read low 0.988 | locus YBR021W, strain FUR4, active compounds read low 1.03 | locus YBR023C, strain chs3, active compounds read low 1 | locus YBR171W, strain sec66, active compounds read low 1.01 | locus YBR229C, strain ROT2, active compounds read low 0.996 | locus YBR231C, strain swc5, active compounds read low 0.998 | locus YBR279W, strain paf1, active compounds read low 1.01 | locus YCL011C, strain gbp2, active compounds read low 1.01 | locus YCL016C, strain dcc1, active compounds read low 1.01 | locus YCL029C, strain bik1, active compounds read low 0.987 | locus YCL061C, strain MRC1, active compounds read low 1.01 | locus YCL069W, strain vba3, active compounds read low 1.01 | locus YCR088W, strain abp1, active compounds read low 1 | locus YDL005C, strain med2, active compounds read low 1 | locus YDL035C, strain GPR1, active compounds read low 1.02 | locus YDL040C, strain nat1, active compounds read low 0.99 | locus YDL074C, strain BRE1, active compounds read low 1.08 | locus YDL101C, strain DUN1, active compounds read low 1.01 | locus YDL134C, strain PPH21, active compounds read low 1.01 | locus YDL185W, strain tfp1, active compounds read low 0.99 | locus YDL192W, strain arf1, active compounds read low 0.994 | locus YDR001C, strain nth1, active compounds read low 1.01 | locus YDR069C, strain doa4, active compounds read low 0.999 | locus YDR101C, strain arx1, active compounds read low 0.986 | locus YDR137W, strain rgp1, active compounds read low 1.02 | locus YDR150W, strain NUM1, active compounds read low 1.01 | locus YDR159W, strain sac3, active compounds read low 0.965 | locus YDR162C, strain NBP2, active compounds read low 1.01 | locus YDR195W, strain ref2 0.964 | locus YDR297W, strain sur2, active compounds read low 0.999 | locus YDR318W, strain mcm21, active compounds read low 0.993 | locus YDR334W, strain swr1, active compounds read low 1.01 | locus YDR335W, strain msn5, active compounds read low 1.01 | locus YDR388W, active compounds read low 0.985 | locus YDR392W, strain spt3, active compounds read low 0.886 | locus YDR502C, strain sam2, active compounds read low 1 | locus YEL003W, strain gim4, active compounds read low 1.01 | locus YEL037C, strain rad23, active compounds read low 1.01 | locus YEL061C, strain CIN8 (second series), active compounds read low 1.01 | locus YEL061C, strain CIN8, active compounds read low 1 | locus YER015W, strain faa2, active compounds read low 1.02 | locus YER016W, strain bim1, active compounds read low 1.01 | locus YER110C, active compounds read low 0.983 | locus YER111C, strain swi4, active compounds read low 1.02 | locus YER155C, strain BEM2 (second series), active compounds read low 0.995 | locus YER155C, strain BEM2, active compounds read low 0.998 | locus YER167W, strain BCK2, active compounds read low 1.02 | locus YFR010W, strain ubp6, active compounds read low 0.998 | locus YGL078C, strain dbp3, active compounds read low 0.986 | locus YGL086W, strain mad1, active compounds read low 0.987 | locus YGL167C, strain pmr1, active compounds read low 0.995 | locus YGL173C, strain kem1, active compounds read low 0.997 | locus YGL227W, strain vid30, active compounds read low 1.01 | locus YGL240W, strain doc1, active compounds read low 0.972 | locus YGL248W, strain PDE1, active compounds read low 1.01 | locus YGL253W, strain hxk2, active compounds read low 0.997 | locus YGR078C, strain PAC10, active compounds read low 1.01 | locus YGR135W, strain pre9, active compounds read low 1 | locus YGR229C, strain SMI1, active compounds read low 1.03 | locus YGR252W, strain gcn5, active compounds read low 0.98 | locus YHR013C, strain ard1, active compounds read low 0.971 | locus YHR027C, strain rpn1, active compounds read low 1 | locus YHR030C, strain SLT2, active compounds read low 0.984 | locus YHR079C, strain IRE1 (second series), active compounds read low 0.988 | locus YHR094C, strain hxt1, active compounds read low 0.983 | locus YHR129C, strain ARP1, active compounds read low 1.02 | locus YHR142W, strain chs7, active compounds read low 1 | locus YHR200W, strain rpn10, active compounds read low 0.98 | locus YIL066C, strain RNR3, active compounds read low 1.03 | locus YIL073C, strain SPO22, active compounds read low 0.995 | locus YIL125W, strain kgd1, active compounds read low 0.997 | locus YIR030C, strain dcg1, active compounds read low 0.992 | locus YJL092W, strain hpr5, active compounds read low 1.01 | locus YJL095W, strain BCK1 (second series), active compounds read low 1 | locus YJL095W, strain BCK1, active compounds read low 1.03 | locus YJL115W, strain asf1, active compounds read low 1.02 | locus YJL129C, strain trk1, active compounds read low 1.01 | locus YJL134W, strain LCB3, active compounds read low 1 | locus YJL154C, strain vps35, active compounds read low 1.02 | locus YJL164C, strain tpk1, active compounds read low 1.01 | locus YJL166W, strain qcr8, active compounds read low 1 | locus YJL168C, strain set2, active compounds read low 0.98 | locus YJL187C, strain SWE1 (second series), active compounds read low 1.01 | locus YJL187C, strain SWE1, active compounds read low 0.998
